# Source: the antibiotic and cytotoxicity screens of Wong et al. (2023)
# The whole screen tested about 39,000 compounds, of which about 3,300 (8.5%) were called active. Shown is part of a subset that was picked to be rich in actives.
# System: HepG2
# Test: cytotoxicity call (relative viability < 0.9)
# Conditions: 10 µM
row,Structure (SMILES),cytotoxicity call
1,C[C@@H]1CN([C@@H](C)CO)C(=O)c2cc(NC(=O)Cc3ccccc3)ccc2O[C@@H]1CN(C)S(=O)(=O)c1ccccc1,inactive
2,Nc1cc(=O)[nH]c(=O)n1Cc1ccccc1,inactive
3,Cc1cc(N)c2ccccc2[n+]1CCCCCCCCCC[n+]1c(C)cc(N)c2ccccc21.[Cl-].[Cl-],active
4,COc1ccccc1CNC(=O)C[C@@H]1C[C@@H]2c3cc(NC(=O)c4ccc5c(c4)OCO5)ccc3O[C@@H]2[C@@H](CO)O1,inactive
5,C[C@@H]1CCCCO[C@@H](CN(C)C(=O)c2ccncc2)[C@H](C)CN([C@H](C)CO)C(=O)c2cc(NS(=O)(=O)c3cn(C)cn3)ccc2O1,inactive
6,CN1C(=O)c2cc(NC(=O)c3cscn3)ccc2OC[C@@H]2O[C@H](CC(=O)N3CCOCC3)CC[C@H]21,inactive
7,COc1cccc(S(=O)(=O)Nc2ccc3c(c2)C(=O)N(C)C[C@H](OC)[C@@H](C)CN(C(=O)Cc2cccnc2)[C@@H](C)CO3)c1,inactive
8,C[C@H](CO)N1C[C@H](C)[C@@H](CN(C)C(=O)C2CCOCC2)Oc2cc(C#Cc3ccncc3)ccc2S1(=O)=O,inactive
9,Cc1ccc(S(=O)(=O)Nc2ccc3c(c2)C(=O)N([C@H](C)CO)C[C@H](C)[C@@H](CN(C)C(=O)c2ccccc2)OCCCC[C@@H](C)O3)cc1,inactive
10,C[C@H]1CN([C@@H](C)CO)C(=O)c2cc(NC(=O)Nc3ccc(C(F)(F)F)cc3)ccc2O[C@H]1CN(C)Cc1ccc(Oc2ccccc2)cc1,active
11,C=CC1CN2CCC1CC2C(O)c1ccnc2ccc(OC)cc12.Cl (stereo not given),active
12,C[C@@H]1CCCCO[C@H](CN(C)C(=O)NC2CCCCC2)[C@H](C)CN([C@H](C)CO)C(=O)c2cc(NC(=O)CCC(F)(F)F)ccc2O1,inactive
13,COc1ccc(-n2nc(C(=O)NCC(=O)N3CCN(c4ccccc4)CC3)c3ccccc3c2=O)c(OC)c1,inactive
14,N=C(N=C(N)N)Nc1cccc(Cl)c1,inactive
15,COc1nn(C)cc1-c1n[nH]c(=S)n1C,inactive
16,C[C@H]1CN([C@@H](C)CO)C(=O)c2cc(NC(=O)Nc3ccc4c(c3)OCO4)ccc2O[C@@H]1CN(C)Cc1ccc(-c2ccccc2)cc1,active
17,CN1C(=O)c2cc(NC(=O)c3ccc(F)c(F)c3)ccc2OC[C@@H]2O[C@@H](CC(=O)N3CCOCC3)CC[C@H]21,inactive
18,CN(C)c1nc(NCCO)c2cnn(C)c2n1,inactive
19,COc1ccc(S(=O)(=O)N(C)C[C@@H]2Oc3ccc(NC(=O)Cn4cnnn4)cc3C(=O)N([C@H](C)CO)C[C@@H]2C)cc1,inactive
20,CC(C)NC(=O)Nc1ccc2c(c1)C(=O)N([C@H](C)CO)C[C@H](C)[C@H](CN(C)C(=O)C1CCCCC1)OCCCC[C@@H](C)O2,inactive
21,CC(C)CC#Cc1ccc2c(c1)O[C@@H](CN(C)C(=O)C1CCOCC1)[C@@H](C)CN([C@@H](C)CO)S2(=O)=O,inactive
22,CC(=O)Nc1nnc(S(N)(=O)=O)s1,inactive
23,C[C@@H]1CN([C@@H](C)CO)C(=O)c2cc(NC(=O)Nc3ccccc3)ccc2O[C@@H]1CN(C)Cc1ccc(C(=O)Nc2ccccc2N)cc1,active
24,C[C@H](CO)N1C[C@H](C)[C@H](CN(C)S(=O)(=O)c2ccc(Cl)cc2)Oc2ccc(N(C)C)cc2CC1=O,active

row,Structure (SMILES),cytotoxicity call
1,Cc1ccc(S(=O)(=O)Nc2ccc3c(c2)CC(=O)N([C@@H](C)CO)C[C@H](C)[C@H](CN(C)S(=O)(=O)c2cccs2)O3)cc1,inactive
2,C[C@H](CO)N1C[C@H](C)[C@H](CN(C)Cc2ccncc2)OCCCC[C@H](C)Oc2ccc(NC(=O)Nc3ccc(C(F)(F)F)cc3)cc2C1=O,active
3,CS(=O)(=O)N1CCN(Cc2cc3nc(-c4cccc5n[nH]cc45)nc(N4CCOCC4)c3s2)CC1,active
4,COc1ccc([Si](C)(C)[C@H]2[C@H](CC(=O)N3CCC[C@H]3CO)O[C@@]3(C(=O)N(Cc4ccc(N5C(=O)c6cccc7cccc5c67)cc4)c4ccccc43)[C@@H]2C)cc1,inactive
5,C[C@@H]1CN([C@@H](C)CO)C(=O)c2cccc(NC(=O)Nc3ccc(F)cc3)c2O[C@H]1CN(C)Cc1ccc(-c2ccccc2)cc1,inactive
6,COc1ccc(S(=O)(=O)Nc2ccc3c(c2)C(=O)N([C@H](C)CO)C[C@@H](C)[C@H](CN(C)S(=O)(=O)c2ccc(Cl)cc2)OCCCC[C@@H](C)O3)cc1,inactive
7,Cn1cc(S(=O)(=O)N2CCN(Cc3ccccc3)CC2)c(=O)n(C)c1=O,inactive
8,Cc1noc(C)c1S(=O)(=O)N(C)C[C@H]1OCCCC[C@@H](C)Oc2ccc(NC(=O)Nc3ccc(C(F)(F)F)cc3)cc2C(=O)N([C@H](C)CO)C[C@@H]1C,active
9,C[C@H](CO)N1C[C@H](C)[C@@H](CN(C)C(=O)Nc2cccc(Oc3ccccn3)c2)OCc2cnnn2CCCC1=O,inactive
10,C[C@H](CO)N1C[C@H](C)[C@@H](CN(C)S(C)(=O)=O)Oc2ccc(NC(=O)C3CCCCC3)cc2CC1=O,inactive
11,Cc1[nH]c(=O)[nH]c(=O)c1/C=C/C(=O)O,inactive
12,COc1ccc(NC(=O)Nc2ccc3c(c2)CC(=O)N([C@H](C)CO)C[C@H](C)[C@@H](CN(C)Cc2ccc(C(F)(F)F)cc2)O3)cc1,inactive
13,COc1ccc(S(=O)(=O)N(C)C[C@H]2OCCCC[C@H](C)Oc3ccc(NC(=O)Nc4ccccc4)cc3C(=O)N([C@@H](C)CO)C[C@H]2C)cc1,inactive
14,C[C@@H]1CCCCO[C@@H](CN(C)Cc2ccncc2)[C@H](C)CN([C@@H](C)CO)C(=O)c2cc(NC(=O)CCCCCC(=O)Nc3ccccc3N)ccc2O1,inactive
15,O=C(C[C@@H]1C[C@H]2c3cc(NS(=O)(=O)c4ccc(F)cc4)ccc3O[C@H]2[C@H](CO)O1)NCc1ccccc1F,inactive
16,C[C@@H]1CN([C@@H](C)CO)C(=O)c2c(c3ccccc3n2C)-c2ccccc2CO[C@H]1CN(C)C(=O)c1cc(Cl)cc(Cl)c1,inactive
17,C[C@@H]1CN([C@@H](C)CO)C(=O)Cc2cc(NC(=O)Nc3cccc4ccccc34)ccc2O[C@H]1CN(C)C(=O)NC1CCCCC1,inactive
18,CCS(=O)(=O)N1CC[C@]2(CC1)CN([C@@H](CO)c1c2c2ccc(cc2n1C)OC)S(=O)(=O)c1ccccc1,inactive
19,C[C@@H]1CCCCO[C@@H](CN(C)Cc2ccccc2)[C@H](C)CN([C@@H](C)CO)C(=O)c2cc(NC(=O)Nc3ccc(F)cc3)ccc2O1,inactive
20,C[C@@H]1CCCCO[C@H](CN(C)C(=O)Nc2ccc(F)cc2)[C@@H](C)CN([C@H](C)CO)C(=O)c2cc(NC(=O)c3ccncc3)ccc2O1,inactive
21,C[C@H](CO)N1C[C@H](C)[C@@H](CN(C)C(=O)Nc2ccc(C(F)(F)F)cc2)Oc2c(NC(=O)c3ccc(-c4nccs4)cc3)cccc2C1=O,inactive
22,Cc1ccc(S(=O)(=O)N(C)C[C@H]2Oc3cc(C#Cc4ccncc4)ccc3S(=O)(=O)N([C@@H](C)CO)C[C@@H]2C)cc1,active
23,O=C(C[C@H]1CC[C@H]2[C@@H](COC[C@H](O)CN2Cc2ccccc2F)O1)N[C@H]1CCN(Cc2ccccc2)C1,inactive
24,Cc1ccc(S(=O)(=O)Nc2ccc3c(c2)CC(=O)N([C@H](C)CO)C[C@H](C)[C@@H](CN(C)Cc2ccc(Oc4ccccc4)cc2)O3)cc1,inactive

row,Structure (SMILES),cytotoxicity call
1,C[C@H](CO)N1C[C@H](C)[C@H](CN(C)C(=O)Nc2cccc3ccccc23)Oc2c(NC(=O)c3nc4ccccc4s3)cccc2C1=O,inactive
2,C[C@@H]1CCCCO[C@H](CN(C)C(=O)Nc2ccc(C(F)(F)F)cc2)[C@H](C)CN([C@@H](C)CO)C(=O)c2cc(NC(=O)CCC(F)(F)F)ccc2O1,active
3,O=C(C[C@@H]1CC[C@@H]2[C@H](COC[C@H](O)CN2Cc2ccccc2F)O1)N[C@H]1CCN(Cc2ccccc2)C1,inactive
4,C[C@@H]1CCCCO[C@@H](CN(C)C(=O)NC2CCCCC2)[C@@H](C)CN([C@@H](C)CO)C(=O)c2cc(NC(=O)Nc3ccc4c(c3)OCO4)ccc2O1,inactive
5,O=C(C[C@@H]1CC[C@H]2[C@@H](COC[C@@H](O)CN2Cc2ccccc2F)O1)N[C@@H]1CCN(Cc2ccccc2)C1,inactive
6,O=C(C[C@@H]1CC=CCCC(=O)OC[C@@H](Cc2c[nH]c3ccccc23)NC1=O)N[C@@H](CO)Cc1ccccc1,inactive
7,C[C@H]1CN([C@@H](C)CO)C(=O)c2cccc(NS(=O)(=O)c3ccc(F)cc3)c2O[C@@H]1CN(C)CC1CC1,inactive
8,COc1ccc(NC(=O)Nc2ccc3c(c2)C(=O)N([C@@H](C)CO)C[C@@H](C)[C@H](CN(C)C(=O)Nc2ccccc2)OCCCC[C@@H](C)O3)cc1,inactive
9,COc1ccc(S(=O)(=O)Nc2ccc3c(c2)C(=O)N([C@H](C)CO)C[C@@H](C)[C@H](CN(C)Cc2ccccc2)OCCCC[C@H](C)O3)cc1,inactive
10,CCC(=O)O[C@H]1[C@@H]2CC3=C4CC(=O)O[C@@H](c5ccoc5)[C@]4(C)CC[C@@H]3[C@@](C)(C2=O)[C@@H](CC(=O)OC)C1(C)C,inactive
11,C[C@H](CO)N1C[C@H](C)[C@@H](CN(C)C(=O)NC2CCCCC2)Oc2cc(-c3cccnc3)ccc2S1(=O)=O,inactive
12,C[C@H](CO)N1C[C@H](C)[C@@H](CN(C)Cc2ccc(C(=O)Nc3ccccc3N)cc2)OCc2cnnn2CCCC1=O,inactive
13,C[C@@H]1COCCS(=O)(=O)N1C,inactive
14,COc1cc(NC(=O)CCN2CCC(OC(=O)Nc3ccccc3-c3ccccc3)CC2)c(Cl)cc1CNC[C@H](O)c1ccc(O)c2nc(O)ccc12,active
15,Cc1noc(C)c1S(=O)(=O)N(C)C[C@H]1OCCCC[C@H](C)Oc2ccc(NC(=O)Nc3ccc(C(F)(F)F)cc3)cc2C(=O)N([C@H](C)CO)C[C@H]1C,inactive
16,C[C@@H]1CCCCO[C@@H](CN(C)S(=O)(=O)c2cn(C)cn2)[C@H](C)CN([C@H](C)CO)C(=O)c2cc(N(C)C)ccc2O1,inactive
17,CC(C)NC(=O)Nc1ccc2c(c1)C(=O)N([C@@H](C)CO)C[C@H](C)[C@@H](CN(C)S(=O)(=O)c1cccs1)O2,inactive
18,C[C@@H]1CN([C@H](C)CO)S(=O)(=O)c2ccc(C#CCN(C)C)cc2O[C@@H]1CN(C)S(=O)(=O)c1cccc(F)c1,inactive
19,Cc1ccc(S(=O)(=O)N(C)C[C@@H]2OCCCC[C@@H](C)Oc3ccc(NC(=O)Nc4ccc(F)cc4)cc3C(=O)N([C@H](C)CO)C[C@@H]2C)cc1,inactive
20,CN1C(=O)c2cc(NC(=O)C3CCOCC3)ccc2OC[C@@H]2O[C@@H](CC(=O)NCCc3ccncc3)CC[C@@H]21,inactive
21,COc1ccc(CN(C)C[C@H]2OCCCC[C@@H](C)Oc3ccc(NS(=O)(=O)c4c(C)noc4C)cc3C(=O)N([C@H](C)CO)C[C@H]2C)cc1,inactive
22,Cc1ccc(S(=O)(=O)N(C)C[C@H]2Oc3ccc(NC(=O)CCN4CCOCC4)cc3C(=O)N([C@@H](C)CO)C[C@H]2C)cc1,inactive
